Pf apPOL block = Pf-apPOL DNA polymerase inhibition. Recombinant Pf-apPOL, molecular beacon fluorescence, 1.5 h. inhibition, % at 10 µM. actives 0.25% (n = 210,000). AID 1794808
mHTT CaM bind = mHTT-calmodulin interaction abrogation; AlphaScreen His-mHTT/GST-CaM binding, luminescence; inhibition, % at 15 µM; actives 3.6% (n = 190,000);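 also: 0% = both proteins with DMSO and 100% = one protein alone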
* hit, by the source's call; . = no result shown. In the library only some 3.5% were active in any assay of this set; here they are far more common. Rule as the data show it: active = inhibition above about 50%; inactive = the rest.

SMILES	Pf apPOL block	mHTT CaM bind
O=C(O)c1cn[nH]c1-c1ccccc1	0.8	-4.9
O=C(Nc1c2c(nn1-c1cccc(Cl)c1)CSC2)c1ccco1	-1.2	67.0*
O=C(O)c1ccc2nc(-c3cccc(-c4nc5ccc(C(=O)O)cc5[nH]4)c3)[nH]c2c1	20.5	.
Cc1[nH]nc(-c2ccc(OC(C)C)cc2O)c1Oc1ccccc1	6.7	67.0*
CCc1nc2c(NC(=O)C(C)C)cccn2n1	-0.5	0.5
Cc1ccccc1Oc1nccnc1N1CCCC(C(=O)Nc2cccc(F)c2)C1 (stereo not drawn)	-2.9	-8.5
CN(C)c1ccc(C(=O)N2CCCC(COc3ccc(C(=O)N4CCCC4)cc3)C2)cc1 (stereo not drawn)	-1.1	13.6
O=C1CCC[C@H]2C[C@H](NCc3ccc(F)cc3)CC[C@]23CCCN13	-6.8	-5.5
COc1ccc(NC(=O)C2CC(=O)N(CCc3c[nH]c4ccc(OC)cc34)C2)cc1 (stereo not drawn)	9.8	35.6
Cc1cc(N2CCN(C(=O)c3cccs3)CC2)c(F)cc1[N+](=O)[O-]	3.1	5.1
Cc1ccc(C2C3=C(Nc4ncnn42)c2ccccc2OC3c2cccc([N+](=O)[O-])c2)cc1 (stereo not drawn)	0.1	50.0*
CNC(=O)C(C1CCCC1)N1CCN(C(=O)c2ccccc2)CC1 (stereo not drawn)	-1.4	2.1
O=[N+]([O-])c1ccc(OC2=C(c3ccccc3)N3CCN=C3S2)cc1	-2.4	33.0
O=C(NCc1ccccc1Cl)C(=O)NCC1CCN(c2ncccn2)CC1	-4.6	-1.6
CC(C)CNC(=O)C1CCN(c2ncccc2-c2nc(-c3ccccc3)no2)CC1	-2.2	-0.4
O=C(O)C#CCN1C(=O)c2ccccc2C1=O	4.3	-5.8
O=C(O)CCCn1c(SCc2cc(=O)n3cc(Cl)ccc3n2)nc2ccsc2c1=O	-2.8	11.0
O=C(Nc1ccc(F)cc1Cl)C1CCCN(C(=O)Cc2cccc3ccccc23)C1 (stereo not drawn)	-1.4	-2.8
COc1ccc(NC(=O)c2ccc(N(Cc3ccc(Cl)cc3)S(C)(=O)=O)cc2)cc1OC	-1.9	38.2
CCC(C)NC(=O)C1CCCN(S(=O)(=O)N(CC)CC)C1 (stereo not drawn)	-5.0	0.0
Cc1nc(C)c(Cc2ccc(Cl)cc2)c(N2CCN(C(=O)C3CCOC3)CC2)n1 (stereo not drawn)	-1.9	63.8*
O=C1C(=O)N(CCN2CCCCC2)c2ccccc21	8.1	2.6
Cc1cccn2c(=O)c3cc(C(=O)NCc4ccco4)c(=N)n(CCc4ccccc4)c3nc12	-8.0	50.0*
Cc1ccc(C)c(C2NC(=O)N(CC(=O)Nc3ccc4c(c3)OCCO4)C3=C2C(=O)OC3)c1 (stereo not drawn)	-3.7	2.0
Cc1cccc(CNC(=O)c2nn(C)c3c2CN(C(=O)c2ccc(Cl)cc2)CC3)c1	-0.8	63.8*
SMILES	Pf apPOL block	mHTT CaM bind
O=C1NN(c2ccc(Br)cc2)C(=O)/C1=C/c1cc([N+](=O)[O-])c(Cl)cc1Cl	-3.2	95.0*
O=C(Nc1ccccc1)c1ccccc1	-7.1	.
COCc1noc(C2CCCCN2CC(=O)N2CCCCC2)n1 (stereo not drawn)	-4.6	-5.8
CCCCC(C(=O)O)N1C(=O)C(=Cc2cc(OC)c(OC)c(OC)c2)SC1=S (stereo not drawn)	-63.7	54.9*
Cc1ccccc1N1CCN(CCOc2cccc(Cl)c2)CC1	-5.3	93.2*
CSCCCN1CCOCC1	-7.3	-2.0
CC(=O)COc1ccc2c(c1)OC(=CC1=Cc3ccccc3OC1)C2=O	-2.4	-2.1
Cc1ccc2n1CCN(C(=O)NCCc1ccccc1)C2C(C)C (stereo not drawn)	-3.0	53.7*
CN(Cc1ccccc1)c1cc2c(c3c1ccn3C)C1CCC2C1 (stereo not drawn)	-3.2	71.2*
CSC1=N/C(=C\c2cc(Br)ccc2OCC(=O)O)C(=O)S1	-2.9	68.0*
Cc1ccc(N2C(=O)NC3CC2(C)Oc2ccc(Br)cc23)cc1Cl (stereo not drawn)	-4.0	55.0*
COc1ccc(C=Nc2ccc(C)cc2C)cc1O	7.8	7.0
CCn1cnnc1C1CCCCN1C(=O)Cc1c[nH]c2ccccc12 (stereo not drawn)	-6.1	42.3
CN(C)C(=O)c1ccc2c(c1)CC(=O)N2Cc1cccc(F)c1	2.3	15.1
N#CC1=C(N)OC2=C(C(=O)CCC2)C1c1cc2c(cc1[N+](=O)[O-])OCO2 (stereo not drawn)	-0.1	90.3*
Cc1cc([N+](=O)[O-])cc(/C=C2\C(=O)NN(c3ccc(Br)cc3)C2=O)c1O	-0.2	12.0
COc1cc(NC(=O)CSc2nnc(-c3ccco3)c(-c3ccco3)n2)cc(OC)c1	-1.7	97.0*
CCc1ccccc1NC(=O)N1CCN(C2=CC3=NC(C)CN3C=N2)CC1 (stereo not drawn)	-0.2	3.9

Screening data (PubChem)
